The entries come from a sample that favours hits as a whole.
VDR inh – vitamin D3 receptor (human) inhibition. Potency, µM, usual class: inhibitors. P11473. AID 504847. VDR-SRC2-3 peptide fluorescence polarization, 2 h. 0.93% of 400,000 active
Target sequence (P11473 whole entry, looked up): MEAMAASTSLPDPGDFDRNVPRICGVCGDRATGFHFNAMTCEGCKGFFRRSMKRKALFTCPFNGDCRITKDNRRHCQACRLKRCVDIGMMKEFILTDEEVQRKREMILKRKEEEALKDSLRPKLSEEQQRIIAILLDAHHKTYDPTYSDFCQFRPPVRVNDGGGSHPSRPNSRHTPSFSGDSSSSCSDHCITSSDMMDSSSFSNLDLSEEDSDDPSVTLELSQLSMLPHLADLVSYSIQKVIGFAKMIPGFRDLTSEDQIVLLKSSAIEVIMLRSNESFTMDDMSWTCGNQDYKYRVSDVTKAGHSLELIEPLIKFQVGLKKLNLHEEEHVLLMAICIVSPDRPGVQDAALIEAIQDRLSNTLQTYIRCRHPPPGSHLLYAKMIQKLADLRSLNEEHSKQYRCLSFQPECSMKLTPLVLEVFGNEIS
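Two reagent solutions held at 4 deg C in the dark were dispensed, compounds pinned at 23 nl, and the mixture incubated 2 h at room temperature. Read-out: fluorescence polarization of VDR–SRC2-3 peptide binding.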
GRP78 ERSR act – ER stress response induction in glioma; U87-MG GRP78 promoter luciferase reporter, 16 h; Potency, µM, usual class: activators; 0.02% of 420,000 active; AID 602332; also: series mostly up to about 76 µM; nearly all actives have a fitted effect of over 35% in size
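Stably transfected U87-MG glioma cells carrying a GRP78-based luciferase sensor; 16 h compound incubation. Luminescence end-point read 10 min after Bright-Glo addition at room temperature.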
Sfp inh – inhibitors of Bacillus subtilis Sfp phosphopantetheinyl transferase; Q9F4F7; AID 1490; Potency, µM, usual class: inhibitors; Biochemical Sfp PPTase activity, qHTS; 3.5% of 310,000 active;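 also: the enzyme is Sfp with the accession as filed and its product quenches rhodamine fluorescence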
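Reaction rates are the 30-min fluorescence difference (ex 525, em 598 nm) in wells containing 15 nM Sfp, 5 uM rhodamine-CoA and 12.5 uM BHQ-2-YbbR at pH 7.6 with 10 mM MgCl2.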
G9a inh – inhibitors of human histone lysine methyltransferase G9a; G9a H3K9 monomethylation, AlphaScreen, 2 h; Potency, µM (doses to about 102 µM), usual class: inhibitors; 8.8% of 350,000 active; AID 504332; also: nearly all actives have a fitted effect of over 75% in size
Target sequence (Q96KQ7 913-1193 limits assumed): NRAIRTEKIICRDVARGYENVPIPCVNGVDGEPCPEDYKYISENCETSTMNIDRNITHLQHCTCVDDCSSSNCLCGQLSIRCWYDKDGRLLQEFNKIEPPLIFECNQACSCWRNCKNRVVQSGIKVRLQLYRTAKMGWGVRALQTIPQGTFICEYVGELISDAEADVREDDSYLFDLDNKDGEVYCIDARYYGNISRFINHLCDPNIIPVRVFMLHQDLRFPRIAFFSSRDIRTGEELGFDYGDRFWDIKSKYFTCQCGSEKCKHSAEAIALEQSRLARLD
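Step 1: enzyme (final 20 nM) with compound, 15 min RT. Step 2: substrate peptide 500 nM and SAM 20 uM, 2 h RT. Step 3: anti-H3K9me1 antibody and AlphaScreen beads, 10 min, then plate read.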
12-LOX inh – ALOX12 (human) lipoxygenase inhibition. P18054. purified 12hLO, xylenol orange hydroperoxide absorbance. 1.1% of 580,000 active. AID 1671190. Potency, µM (top dose mostly 108 µM), most hits filed as inhibitors
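Hydroperoxide product was detected by ferrous iron/xylenol orange as the 573 to 405 nm absorbance ratio. Arachidonic acid at 40 uM (final) was turned over for 30 min at room temperature by 150 nM human 12hLO, pH 7.0 Hepes buffer, after 15 min compound preincubation.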
A number is an active result; i = inactive; ? = inconclusive; nt = not tested or not shown; ! = repeats disagree; [ ] = dose if it differs, or a comment. Calls follow the shape of the dose curve; as a rule, active = well fitted curve in the direction sought with a large enough effect; inconclusive = small, poorly fitted or top-dose-only effect, or another doubt; inactive = no such curve, though single readings can be large; an effect the other way counts as inactive or inconclusive.

SMILES	VDR inh	GRP78 ERSR act	Sfp inh	G9a inh	12-LOX inh
CNC(=O)NC(=O)CSc1nc(-c2ccco2)nc2ccccc12	nt	nt	nt	nt	i
O=C(COC(=O)C(c1ccccc1)c1ccccc1)NCc1ccco1	i	i	i	i	i
Cc1nc(NCCc2ccc(S(N)(=O)=O)cc2)c2c3c(sc2n1)CCC3	i	i	i	i	i
O=C(CS(=O)(=O)c1ccccc1)Nc1ncc([N+](=O)[O-])s1	?	i	i	?	?
CN(C(=S)NCCN1CCOCC1)C(c1ccccc1)c1ccccc1	i	i	i	20µM	?
CC(Sc1nc(CN2CCOCC2)nc2ccccc12)C(=O)Nc1cccc(F)c1 (configuration not stated)	nt	nt	nt	nt	i
CCN(CCCNC(=O)CCn1c(=O)[nH]c2ccccc2c1=O)c1ccccc1	i	i	i	50µM	i
CCCCN(CC)C(=S)Nc1ccc2nc(N3CCN(C)CC3)cc(C)c2c1	i	i	i	40µM	i
CCN(CC)c1ccc(NC(=O)CCc2c(C)nc3ncnn3c2C)c(C)c1	i	i	nt	17.8µM	i
CCOC(=O)c1cc(NC(=O)C(C)CC)cc(C(=O)OCC)c1 (configuration not stated)	nt	nt	nt	nt	i
CC(C)C(=O)NC(=S)Nc1sc2c(c1C(N)=O)CCCC2	?	i	?	4µM	?
CC(C)(C)NC(=O)CCc1nnc(Cc2c[nH]c3ccccc23)o1	i	i	i	45µM	i
c1ccc2c3c(ccc2c1)-c1cccc2cccc(c12)O3	nt	nt	nt	nt	i
C=CCOc1ccc(CN(C)CC(=O)Nc2ccccc2[N+](=O)[O-])cc1	i	i	?	14µM	i
CCCCc1cc(=O)oc2cc(OCC(=O)NCc3ccncc3)c(Cl)cc12	nt	nt	nt	nt	i
COC(=O)c1cccc(NC(=O)COC(=O)CSc2nc(C)cc(C)n2)c1	i	i	i	i	i
Cc1cc(Nc2cc(C)on2)n2ncnc2n1	i	i	i	?	1.3µM
CCOC(=O)C1CCCN(C(=O)Cn2ncc3c4ccccc4n(Cc4ccccc4)c3c2=O)C1 (configuration not stated)	i	i	nt	i	i
Cc1cc(F)ccc1NCC(=O)N1CCN(S(C)(=O)=O)CC1	nt	nt	nt	nt	i
CCOc1cc(N2CCOCC2)c(OCC)cc1NC(=O)COC(=O)C1CCCN1S(=O)(=O)c1ccccc1F (configuration not stated)	i	i	nt	i[12.7 µM]	?
CCCCC(=O)Nc1nnc(-c2ccco2)o1	i	i	i	i	i
COc1ccc(-c2ccc(=O)n(Cc3cccc([N+](=O)[O-])c3)n2)cc1	i	i	i	i	i
COc1ccc(/C=N/NC(=O)c2nn(-c3ccc(Cl)cc3)c(=O)c3c(N)scc23)cc1	?	i	i	?	7.9µM
Cc1ccc(CC(=O)NC2CCCCC2C)cc1 (configuration not stated)	nt	nt	nt	nt	i
Cc1oc(-c2ccccc2)nc1CC(=O)NCCN(C(C)C)C(C)C	nt	nt	nt	nt	i
SMILES	VDR inh	GRP78 ERSR act	Sfp inh	G9a inh	12-LOX inh
Cc1ccc(NC(=O)CCN2CCN(Cc3ccccc3)CC2)cc1Br	nt	nt	nt	nt	50µM
O=c1[nH]c(=O)c2[nH]c(=S)[nH]c2[nH]1	?	i	nt	nt	0.71µM
COc1ccc(NC(=S)N(CCc2c(C)[nH]c3ccccc23)Cc2ccco2)cc1	i	i	i	i	i
NC(=O)Cc1nc2scc(-c3ccccc3)c2c(=O)[nH]1	i	i	79µM	14µM	?
CN(C)c1ccc(Sc2nnc(NC(=O)Nc3ccc(Cl)cc3Cl)s2)cc1	i	i	i	28µM	i
S=c1[nH]ccn1-c1c(Cl)cccc1Cl	i	i	i	10µM	i
COc1ccc(N2CCN(C(=O)CCCCCn3c(=O)[nH]c4ccsc4c3=O)CC2)cc1	i	i	i	40µM	i
O=C(O)c1ccc([N+](=O)[O-])c(CS(=O)(=O)c2ccc(Cl)cc2)c1	i	i	i	i	i
COc1cccc(C2=Cc3ccc(F)cc3C(CC(C)=O)N2c2ccc(-c3cc(OC)c(OC)c(OC)c3)cc2)c1 (configuration not stated)	nt	nt	nt	nt	i
CCC(=O)Oc1ccc(-c2cnc3ccccc3n2)cc1	i	i	i	i	i
CCOc1ccc(CNC(=O)C2CCCN(S(=O)(=O)c3ccc4c(c3)CCCC(=O)N4)C2)cc1 (configuration not stated)	i	i	nt	i	i
O=C(CSc1ccc([N+](=O)[O-])cn1)Nc1ccc2c(c1)OCO2	i	i	i	44.7µM	i
CCCSC1=C(C#N)C(c2ccc(O)c(OC)c2)CC(=O)N1 (configuration not stated)	i	i	i	50µM	i
CC(C(=O)Nc1ccc(F)cc1)N(C)Cc1ccc2c(c1)OCCO2 (configuration not stated)	nt	nt	nt	nt	i
Cc1cccn2c(=O)c(/C=N/O)c(Nc3ccccc3F)nc12	i	i	i	nt	i
CN1CCN(C(CNC(=O)C(=O)Nc2ccc3c(c2)OCO3)c2ccc(F)cc2)CC1 (configuration not stated)	i	i	nt	50µM	?
CCOc1ccc(Br)cc1S(=O)(=O)N1CCCN(C)CC1	i	i	i	50µM	i
Nc1c(C(=O)Nc2ccc(Cl)cc2)sc2nc(N3CCOCC3)c3c(c12)CCCC3	i	i	i	22µM	?
O=C1c2ccccc2C(Nc2cc(Cl)cc(Cl)c2)N1c1cccnc1 (configuration not stated)	nt	nt	nt	nt	i
CCOC(=O)c1cc(S(=O)(=O)Nc2ccc(F)c(Cl)c2)[nH]n1	nt	nt	nt	nt	i
CCc1ccccc1NC(=O)c1cc2sccc2n1C	i	i	i	?	?
C/C(=N/Nc1nc(C)c(C)s1)c1cccc([N+](=O)[O-])c1	i	i	i	35.5µM	i
NC(=O)NCCC[C@H](N)C(=O)O	i	i	i	nt	nt
CCOc1cc(CNCc2ccccc2)ccc1OCc1ccc(Cl)cc1	i	i	i	i[2.33 µM]	?
CNC(=O)CN(C1CCCCC1)S(=O)(=O)c1ccc(OC)c(Cl)c1	i	i	i	50µM	i
SMILES	VDR inh	GRP78 ERSR act	Sfp inh	G9a inh	12-LOX inh
CC/C=C(/C)C(=O)NCc1ccco1	nt	nt	nt	nt	i
CCOC(=O)N1CCC(NS(=O)(=O)c2ccc3c(c2)CCN3C(C)=O)CC1	i	i	i	i	i
Cc1cccc2nc(CSC(=N)N)c(Br)n12	i	i	i	8.91µM	i
Cc1[nH]c2ccc(OCc3ccccc3)cc2c1CCN1C(=O)OC(C)(C)C1(C)O (configuration not stated)	i	i	i	79µM	i
CCc1ccc(N/C(SC)=C(/C#N)C(N)=O)cc1	i	i	i	i[0.501 µM]	?
CN(Cc1ncc[nH]1)C(=O)CC1C(=O)NCCN1Cc1c(F)cccc1Cl (configuration not stated)	i	i	?	i	i
CCOC(=O)C1Nc2ccc(C)cc2C2C=CCC12 (configuration not stated)	i	i	nt	nt	31.6µM
Cc1ccc(C(=O)Nc2ccc(Br)cc2)cc1S(=O)(=O)Nc1ccccn1	i	i	i	79.4µM	i
CCN(Cc1cccs1)C(=O)NCc1cccc(F)c1	nt	nt	nt	nt	i
C=CCN(CC=C)C(=O)c1cc(-c2ccc(OC)cc2)nc2ccccc12	nt	nt	nt	nt	i
Cc1ncc2c(n1)-c1cc(F)ccc1SC2	i	i	i	i	i
COc1ccc(N=C2C(=O)Nc3ccccc32)cc1	i	i	i	?	i

Screens deposited in PubChem BioAssay by National Center for Advancing Translational Sciences (NCATS).
